Test [1] can be described thus: qHTS profiling for inhibitors of Plasmodium falciparum proliferation (AID 504749).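 As to activity, negative = inhibition: 0% = DMSO vehicle and full inhibition = artemisinin control.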 As to all read-outs here: nearly all actives have a fitted effect of over 60% in size. To be noted: P. falciparum in erythrocytes, SYBR Green DNA, 72 h; for activity, negative = inhibition: at 28.7 µM (top of the series). The procedure, abridged:
(§1)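 Readout was DNA-dye fluorescence from lysed cultures, ex 485/em 535 nm. Parasitized red cells had grown 72 h with compound; data scaled between 0.29 uM artemisinin and DMSO wells and corrected using vehicle-only plates.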

Another test has as its system 3D7. The test is described as above. To be noted: P. falciparum in erythrocytes, SYBR Green DNA, 72 h; series mostly up to 28.7 µM. Put shortly: as §1
The next test concerns 7G8. Described as above. Conditions: P. falciparum in erythrocytes, SYBR Green DNA, 72 h; series mostly up to 28.7 µM. Put shortly:
as §1

The next test deals with AA1029. Described as above. To be noted: P. falciparum in erythrocytes, SYBR Green DNA, 72 h; series mostly up to 28.7 µM. The procedure, abridged: as §1
Another test has as its system AS120. The description is as above. Conditions: P. falciparum in erythrocytes, SYBR Green DNA, 72 h; series mostly up to 28.7 µM. Put shortly:
as §1

The next test deals with ATS95. The test is described as above. Conditions: P. falciparum in erythrocytes, SYBR Green DNA, 72 h; series mostly up to 28.7 µM. The procedure, abridged: as §1
The next test deals with C2A. Described as above. Conditions: P. falciparum in erythrocytes, SYBR Green DNA, 72 h; series mostly up to 28.7 µM. Put shortly: as §1
A further test relates to ATS189. The description is as above. To be noted: P. falciparum in erythrocytes, SYBR Green DNA, 72 h; series mostly up to 28.7 µM. Put shortly: as §1

Records with an inconclusive call do not appear. A number with no mark means an inactive call. Activity calls are given as the source filed them. Calls follow the shape of the dose curve; as a rule, active = well fitted inhibition curve with a large enough effect; inconclusive = small, poorly fitted or top-dose-only effect; inactive = flat fitted curve, though single readings scatter.
Potency is read from the fitted curve at half-maximal effect.

On to `O=CCCCC=O`, for which the figures for the activity, negative = inhibition in test [1] (parasite line A) and in test [1] (parasite line B) were -0.127% and 0.568%, respectively. The Potency result in the test on 3D7, with AA1029, in the test on AS120, with ATS95 and in the test on C2A was “inactive” throughout. The Potency in the test with 7G8 is 10 µM (active).
Consider `CCOC(=O)C1=C(C)NC(C)=C(C(=O)OCC)C1c1ccccc1C=CC(=O)OC(C)(C)C`, for which the Potency in test [1] (parasite line A) is 11.2 µM (active); in the test with 3D7, 11.2 µM (active); in the test on 7G8 it was 7.94 µM (active); in the test with AA1029 it was 8.91 µM (active); in the test on AS120, 8.91 µM (active); in the test on ATS95, 10 µM (active). Besides, the Potency entry in the test with C2A is “inactive”.
On to `O=C(O)c1cc(=O)c2c3nc4ccccc4oc-3cc(=O)c2[nH]1`, for which the activity, negative = inhibition in test [1] (parasite line A) was -19%; in test [1] (parasite line B) it was -11.6%. In addition, the Potency is 14.1 µM (active) in the test on 3D7 and 1.26 µM (active) in the test with 7G8. The Potency result in the test with AA1029, with ATS189, in the test with ATS95 and in the test with C2A was “inactive” each time.
`COC(=O)[C@H]1[C@H]2CC3c4[nH]c5ccccc5c4CCN3C[C@@H]2CC[C@@H]1O` (stereo not given in full): the activity, negative = inhibition was 14.5% in test [1] (parasite line A) and 13.8% in test [1] (parasite line B). For the same compound, the Potency entry in the test on 7G8, in the test on AA1029, in the test with AS120, with ATS189, with ATS95 and with C2A was “inactive” each time.
Regarding `CN(C)CCCN1c2ccccc2C(C)(C)c2ccccc21`, the activity, negative = inhibition in test [1] (parasite line A) is -5.82%; in test [1] (parasite line B) it was -11.4%. The Potency result in the test with 3D7 and in the test on C2A was “inactive” throughout. Moreover, in the test on ATS95, the Potency was 8.91 µM (active).
For `CC1(C)C(C=C(Cl)Cl)C1C(=O)OCc1cccc(Oc2ccccc2)c1` (stereo not given), the values for the activity, negative = inhibition in test [1] (parasite line A) and in test [1] (parasite line B) were -2.63% and -6.77%, respectively. For the same compound, the Potency result in the test on 3D7, in the test on AA1029, in the test with AS120, with ATS189, in the test with ATS95 and with C2A was “inactive” throughout.
Regarding `CCCC(=O)O[C@]1(C(=O)CCl)[C@H](C)C[C@@H]2[C@H]3CCC4=CC(=O)C=C[C@]4(C)[C@@]3(F)C(=O)C[C@@]21C`, the Potency in test [1] (parasite line A) is 1.41 µM (active); in test [1] (parasite line B), 2.24 µM (active); with 3D7 it was 2.51 µM (active); with 7G8 it was 2.51 µM (active); with AA1029, 2.82 µM (active); with AS120, 3.16 µM (active). Further, the Potency with ATS189 is 2.82 µM (active); with ATS95 it was 3.55 µM (active); in the test with C2A, 3.55 µM (active).
Consider `CCCCC(=O)O[C@]1(C(=O)CO)[C@H](C)C[C@H]2[C@@H]3CCC4=CC(=O)C=C[C@]4(C)[C@@]3(F)[C@@H](O)C[C@@]21C`, for which the Potency with 7G8 was 8.91 µM (active). Besides, the Potency result in the test on AA1029, in the test with ATS189, in the test on ATS95 and with C2A was “inactive” each time.
In the case of `O=C(Nc1cccc(C(F)(F)F)c1)c1cc(Br)cc(Br)c1O`, the Potency in test [1] (parasite line B) is 10 µM (active); with 7G8 it was 6.31 µM (active); in the test on AS120 it was 12.6 µM (active).
`O=C(Nc1ccc(Br)cc1)c1cc(Br)c(Br)s1`: the Potency (in test [1] (parasite line A); in the test on 7G8) was 10 µM (active) throughout.
As to `CCOc1ccc2c(c1)C(C)=CC(C)(C)N2`, the values for the activity, negative = inhibition in test [1] (parasite line A) and in test [1] (parasite line B) were -19.3% and -4.99%, respectively. The Potency result in the test with 7G8, with AA1029, with AS120, in the test with ATS189, with ATS95 and in the test on C2A was “inactive” each time.
Consider `C#C[C@]1(O)CC[C@H]2[C@@H]3CCC4=CCCC[C@@H]4[C@H]3C(=C)C[C@@]21CC`, for which the Potency result in the test with 7G8 and in the test with C2A was “inactive” throughout.
On to `CC(=O)Oc1c(C)cc(OCC(O)CNC(C)C)c(C)c1C` (stereo not given), for which the Potency result in the test on 3D7, in the test on 7G8, in the test on AA1029, in the test with AS120, with ATS189 and with ATS95 was “inactive” in each case. In addition, the Potency result in the test with C2A is “inactive”.
In the case of `COc1cc(-c2ccc(-[n+]3nc(-c4ccccc4)nn3-c3ccc([N+](=O)[O-])cc3)c(OC)c2)ccc1-[n+]1nc(-c2ccccc2)nn1-c1ccc([N+](=O)[O-])cc1`, the Potency in test [1] (parasite line A) was 10 µM (active); in test [1] (parasite line B), 11.2 µM (active); in the test on 3D7, 11.2 µM (active); in the test with 7G8, 11.2 µM (active); in the test with AA1029 it was 11.2 µM (active); in the test with C2A it was 11.2 µM (active).
Turning to `CC(C)=O`, the activity, negative = inhibition in test [1] (parasite line A) was -12.1%. The Potency result in the test with 3D7, in the test with 7G8, in the test on AA1029, in the test with AS120, with ATS189 and in the test on C2A was “inactive” throughout.
As for `CCOc1ccc(N=Nc2ccc(N)cc2N)cc1`, the activity, negative = inhibition in test [1] (parasite line B) was 14.7%. The Potency entry in the test on 3D7, in the test on AA1029, with AS120, in the test with ATS95 and in the test on C2A was “inactive” each time.
`CC(Cc1ccc(O)c(O)c1)C(C)Cc1ccc(O)c(O)c1` (stereo not given): the activity, negative = inhibition in test [1] (parasite line A) was 6.89%; in test [1] (parasite line B) it was -26.4%. For the same compound, the Potency entry in the test with 3D7, in the test with AA1029, in the test on ATS189, with ATS95 and in the test on C2A was “inactive” each time. Moreover, the Potency in the test on 7G8 was 8.91 µM (active).
As for `CC(=O)Oc1cc(C)c(OC(C)=O)c2ccccc12`, the Potency was 8.91 µM (active) in the test on 3D7, 5.01 µM (active) with 7G8, 10 µM (active) with AS120 and 11.2 µM (active) with C2A.
`Cc1ccccc1OCC(O)CNCCOc1ccc(C(N)=O)cc1` (stereo not given): the activity, negative = inhibition is 11.2% in test [1] (parasite line A) and 8.46% in test [1] (parasite line B). The Potency entry in the test on 3D7, in the test on 7G8, in the test on AA1029, with AS120, in the test with ATS189 and in the test with ATS95 was “inactive” each time. Besides, in the test on C2A, the Potency result is “inactive”.

These data come from PubChem BioAssay (NCATS).
